Results from PubChem BioAssay AID588689 (Southern Research Specialized Biocontainment Screening …, 2011).
Among all 340,000 compounds or so, about 1,000 (0.29%) were called active. No stated cut-off is given here; in the data, inconclusive means inhibition above about 29% without an active follow-up result; inactive means below that. A selection follows. Entries with a potency or affinity are not part of this list.

Biological target: Genome polyprotein (Dengue virus type 2 (strain 16681-PDK53)) (UniProt P29991)
Assay: Dengue-2 NS5 methyltransferase inhibitors, primary screen, biochemical, confirmation dose response (AID 588689)
Conditions: Dengue-2 NS5 methyltransferase capping enzyme assay, at 25 µM, stronger effect = higher value
[1] = measured here: pilot screen replicate inhibition

Question: For `CN(C1CCCCC1)S(=O)(=O)c1ccc(S(=O)(=O)N2CCN(C(=O)c3ccccc3F)CC2)cc1`, which inhibition is on record?
Answer: -5.65% (inactive)

Question: For `Cc1onc(-c2ccccc2)c1C(=O)Nc1ccc(Cl)cn1`, which inhibition is on record?
Answer: -2.24% (inactive)

Question: Which inhibition does the source give for `Cc1cc(NC(=O)CSCc2nc(-c3cccc(F)c3)oc2C)no1` here?
Answer: 4.17% (inactive)

Question: For `COc1ccc(N(CC(=O)NCCSC2CCCCC2)S(=O)(=O)c2ccc(C)cc2)cc1`, which inhibition is on record?
Answer: -4.51% (inactive)

Question: For `Cc1cccc(N2C(=O)CC(N3CCOCC3)C2=O)c1` (centres undefined), which inhibition is on record?
Answer: 0% (inactive)

Question: `Cc1ccc(N2C(=O)C(Cl)=C(N3CCOCC3)C2=O)c(C)c1` was tested. Which inhibition did it give?
Answer: 5.79% (inactive)

Question: How did the inhibition turn out when `O=C1C(Cl)=C(N2CCCCCC2)C(=O)N1c1ccccc1` was run?
Answer: -0.82% (inactive)

Question: How did the inhibition turn out when `CN1CCN(C2=C(Cl)C(=O)N(c3cccc(Cl)c3)C2=O)CC1` was run?
Answer: 12.9% (inactive)

Question: Which inhibition does the source give for `O=C1C(Cl)=C(N2CCCCCC2)C(=O)N1c1ccc(Cl)cc1` here?
Answer: 2.94% (inactive)

Question: For `CC1CCCN(C2=C(Cl)C(=O)N(c3cccc(Cl)c3)C2=O)C1` (centres undefined), which inhibition is on record?
Answer: 5.18% (inactive)

Question: How did the inhibition turn out when `COc1cc(C(=O)C(O)c2ccc(O)c(OC)c2)ccc1O` (centres undefined) was run?
Answer: 0% (inactive)

Question: How did the inhibition turn out when `CN(Cc1cnn(-c2ccc(F)cc2)c1)Cc1nc(Cc2ccccc2)no1` was run?
Answer: -8.38% (inactive)

Question: How did the inhibition turn out when `COC(=O)c1ccccc1C(=O)N1CCC(CCC(=O)NC2CC2)CC1` was run?
Answer: -9.72% (inactive)

Question: For `CC(C)NC(=O)CSc1nccc(-c2cccs2)n1`, which inhibition is on record?
Answer: 6.26% (inactive)

Question: How did the inhibition turn out when `CC(=O)C1=NN(c2ccccc2)C2(S1)S/C(=C\c1ccccc1)C(=O)N2c1ccccc1` (centres undefined) was run?
Answer: 3.22% (inactive)

Question: With `Cc1ccc(SCCc2cc[n+](CC(=O)c3ccccc3)cc2)cc1` as the compound, how does the inhibition read?
Answer: -23.5% (inactive)

Question: Which inhibition does the source give for `CCOc1ccc(-n2c(SCc3cc(=O)oc4cc(C)ccc34)nnc2-c2cccnc2)cc1` here?
Answer: -5.85% (inactive)

Question: For `COCC(COS(N)(=O)=O)Cc1ccccc1` (centres undefined), which inhibition is on record?
Answer: -5.61% (inactive)

Question: How did the inhibition turn out when `C/C(=N\NS(=O)(=O)c1ccccc1)c1ccc2c(c1)OCCO2` was run?
Answer: -5.78% (inactive)

Question: How did the inhibition turn out when `CC(=O)NCCc1nc2cc(NC(=O)c3ccc(F)cc3)ccc2n1C` was run?
Answer: 0.65% (inactive)

Question: With `COc1ccc(C2=CC(=O)CC(C)(C)C2)cc1OC` as the compound, how does the inhibition read?
Answer: -7.08% (inactive)

Question: For `CCn1c(CNC(=O)c2ccccc2F)nnc1SCC(=O)Nc1nncs1`, which inhibition is on record?
Answer: -2.93% (inactive)

Question: With `Cc1ccc(N2C(=O)C(Cl)=C(N3CCCCCC3)C2=O)c(C)c1` as the compound, how does the inhibition read?
Answer: -10.4% (inactive)

Question: How did the inhibition turn out when `COC(=O)c1cccc(N2C(=O)C3CC=CCC3C2=O)c1` (centres undefined) was run?
Answer: -7.22% (inactive)

Question: With `O=C1C(Cl)=C(N2CCCCCC2)C(=O)N1c1ccc(Br)cc1` as the compound, how does the inhibition read?
Answer: 4.71% (inactive)

Question: With `O=C1C(Cl)=C(N2CCCC2)C(=O)N1c1ccc(F)cc1` as the compound, how does the inhibition read?
Answer: 10.2% (inactive)

Question: `COC(=O)c1cccc(N2C(=O)c3cccnc3C2=O)c1` was tested. Which inhibition did it give?
Answer: 1.12% (inactive)

Question: Which inhibition does the source give for `Cc1ccc(N2C(=O)C(Cl)=C(NCCO)C2=O)c(C)c1` here?
Answer: -3.68% (inactive)

Question: For `N=C1c2ccccc2CN1NC(=O)CC12CC3CC(CC(C3)C1)C2`, which inhibition is on record?
Answer: -6.39% (inactive)

Question: For `COc1ccc(NCc2nnc(SCC#N)n2-c2ccccc2OC)cc1`, which inhibition is on record?
Answer: 4.71% (inactive)

Question: For `O=C(COC(=O)COc1ccccc1)NC12CC3CC(CC(C3)C1)C2`, which inhibition is on record?
Answer: 3.65% (inactive)

Question: For `CC1=CC(C)(C)N(C(=O)CN2C(=O)CCC2=O)c2ccccc21`, which inhibition is on record?
Answer: 4.64% (inactive)

Question: `C/C(=N\OCC(=O)Nc1cc(C)cc(C)c1)c1ccc2c(c1)OCCO2` was tested. Which inhibition did it give?
Answer: -2.91% (inactive)

Question: Which inhibition does the source give for `O=C1COC(c2ccccc2O)=NN1CCCl` here?
Answer: 4.57% (inactive)

Question: `O=C(CN1C(=O)NC2(CCCC2)C1=O)OCCOc1ccc(Br)cc1` was tested. Which inhibition did it give?
Answer: -1.44% (inactive)

Question: `CCOC(=O)[C@H](C)N1[C@H](C)[C@H](c2ccccc2)Oc2ccc(Cl)cc2S1(=O)=O` was tested. Which inhibition did it give?
Answer: -5.21% (inactive)

Question: How did the inhibition turn out when `Cc1ccc2cc(C=O)c(Cl)nc2c1` was run?
Answer: -3.88% (inactive)

Question: How did the inhibition turn out when `Cc1ccc2cc(C=O)c(N(C)C)nc2c1` was run?
Answer: 1.3% (inactive)

Question: `COc1ccc(C(=O)NC2CCCCCCC2)cc1OC` was tested. Which inhibition did it give?
Answer: -1.55% (inactive)

Question: For `CCN=c1scc(C)n1/N=C/c1cc(Br)c(O)c(Br)c1`, which inhibition is on record?
Answer: 9.36% (inactive)

Question: For `CN=c1scc(-c2cccs2)n1/N=C/c1ccccc1O`, which inhibition is on record?
Answer: -0.73% (inactive)

Question: How did the inhibition turn out when `CN=c1scc(-c2ccccc2F)n1/N=C/c1ccc(O)c(O)c1O` was run?
Answer: 26.9% (inactive)

Question: With `CCN=c1scc(-c2ccco2)n1/N=C/c1ccc(O)cc1` as the compound, how does the inhibition read?
Answer: 4.53% (inactive)

Question: `CC(C)N=c1scc(-c2cccs2)n1/N=C/c1ccc(O)c(O)c1O` was tested. Which inhibition did it give?
Answer: 16.7% (inactive)

Question: `CN=c1scc(-c2ccco2)n1/N=C/c1ccc(O)c(O)c1` was tested. Which inhibition did it give?
Answer: -2.15% (inactive)

Question: With `CN=c1scc(C)n1/N=C/c1ccc(O)cc1O` as the compound, how does the inhibition read?
Answer: 2.07% (inactive)

Question: For `CCN=c1scc(C)n1/N=C/c1ccsc1`, which inhibition is on record?
Answer: 2.4% (inactive)

Question: `COc1ccc(S(=O)(=O)NCCCN2CCCC2=O)cc1OC` was tested. Which inhibition did it give?
Answer: -6.1% (inactive)

Question: For `CC(C)(C)[C@@H]1C=C(C(=O)O)[C@H](c2ccc(Cl)cc2)N1S(=O)(=O)c1ccccc1`, which inhibition is on record?
Answer: -3.97% (inactive)

Question: And the inhibition [1]?
Answer: -4.61%

Question: How did the inhibition turn out when `Cn1c(SCC(=O)Nc2ccccc2)nc2c([nH]c3ccccc32)c1=O` was run?
Answer: -11.1% (inactive)

Question: `Nc1ccn([C@@H]2O[C@H](CNC(=O)[C@@H](Cc3cccnc3)NC=O)[C@@H](O)[C@H]2O)c(=O)n1` was tested. Which inhibition did it give?
Answer: -7.38% (inactive)

Question: `Cc1cc2nc(C)c3c(n2n1)CCC3` was tested. Which inhibition did it give?
Answer: -6.57% (inactive)

Question: `Nn1c(COc2ccccc2F)nnc1SCC(=O)NC1CCCC1` was tested. Which inhibition did it give?
Answer: -8.38% (inactive)

Question: For `O=C1c2ccccc2NC(c2ccc(-c3ccc(F)cc3)o2)N1O` (centres undefined), which inhibition is on record?
Answer: 13.4% (inactive)

Question: For `CN1C(=O)/C(=C/c2ccc(-c3ccccc3[N+](=O)[O-])o2)SC1=Nc1ccc(Cl)c(C(=O)O)c1`, which inhibition is on record?
Answer: 24.5% (inactive)

Question: `CC1=NN(c2ccc(C)cc2)C(=O)/C1=C/c1ccc(-c2cc([N+](=O)[O-])ccc2O)o1` was tested. Which inhibition did it give?
Answer: 21.8% (inactive)

Question: Which inhibition does the source give for `Cc1ccc(CN2C(=O)N/C(=C/c3ccc(-c4ccc(C(=O)O)cc4)o3)C2=O)cc1` here?
Answer: 14.9% (inactive)

Question: For `CC1=NN(c2ccc(Cl)c(C(=O)O)c2)C(=O)C1`, which inhibition is on record?
Answer: 10.9% (inactive)

Question: `CCOC(=O)c1cc(-c2ccc(/C=N\n3cnnc3)o2)ccc1Cl` was tested. Which inhibition did it give?
Answer: -3.91% (inactive)

Question: Which inhibition does the source give for `CCCOC(=O)c1cc(-c2ccc(/C=C3/C(=O)N(C)C(=O)C(C#N)=C3C)o2)ccc1Cl` here?
Answer: -12.3% (inactive)

Question: And the inhibition [1]?
Answer: -8.18%

Question: How did the inhibition turn out when `Cc1c(C(=O)O)cccc1-c1ccc(/C=C2/NC(=O)N(c3ccccc3)C2=O)o1` was run?
Answer: -1.55% (inactive)

Question: With `O=C(O)c1ccccc1-c1ccc(/C=C2\SC(=O)N(c3ccccc3)C2=O)o1` as the compound, how does the inhibition read?
Answer: 25.1% (inactive)
